“And” between values parts separate entries of the source, which are not always exact repeats. Equal values may be shown once. Records with an inconclusive call do not appear. A number with no mark means an inactive call. The source made the active and inactive calls. Calls follow the shape of the dose curve; as a rule, active = well fitted curve in the direction sought with a large enough effect in the repeat runs; inconclusive = weak or mixed curves; inactive = no such curve, though single readings can be large; an effect the other way counts as inactive or inconclusive.
assay: qHTS RealTime-Glo MT Cell Viability Assay in HEK293 cells - 8 hour (AID 1224887); conditions: RealTime-Glo luminescence; series mostly up to 76.8 µM; activity change, negative = cytotoxicity: at the top concentration; also: nearly all actives have a fitted effect of over 50% in size; as to activity change, negative = cytotoxicity: top concentration of the series differs between compounds
Procedure, shortened: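 Real-time viability in HEK293: signal arises when living cells convert a prosubstrate for NanoLuc in the medium, so luminescence tracks viable cell number. Compound (23 nL, DMSO) added 5 h post-seeding; kinetic reads at 0–40 h, 37 C.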
% is scaled to controls: 0 for no effect and ±100 for the full control effect; potency is read from the fitted curve at half-maximal effect.

Which “activity change, negative = cytotoxicity” value does the source give for Cc1occc(=O)c1OC(=O)C(C)C here?
The value was 0.927%.

With CC(=O)C1=C(C)[C@@H]2C[C@@]3(C1)[C@H](C)CC[C@H]3C2(C)C as the molecule, how does the Potency read?
The Potency was “inactive”.

Which Potency does the source give for O=C(O)c1cccc(C(=O)O)c1 here?
The Potency was “inactive”.

For c1ccc2cc3c(ccc4ccccc43)cc2c1, which Potency is on record?
The Potency was “inactive”.

Which “activity change, negative = cytotoxicity” value does the source give for CC[C@@H](N)CO here?
The value was 1.37%.

Which “activity change, negative = cytotoxicity” value does the source give for Cc1scc2c1N(C(=O)CN1CCN(C)CC1)c1ccccc1NC2=O here?
The value was 6.73% [at 35.3 µM].

With CC(N)=O as the molecule, how does the “activity change, negative = cytotoxicity” value read?
The value was 5.64% [at 200 µM].

For O=C1OC2(c3ccc(O)cc3Oc3cc(O)ccc32)c2ccccc21, which Potency is on record?
Its Potency is “inactive”.

With c1ccc2n[nH]nc2c1 as the molecule, how does the Potency read?
The Potency was “inactive”.

With Oc1c(Cl)cc(Cl)c(Cl)c1Cc1c(O)c(Cl)cc(Cl)c1Cl as the molecule, how does the Potency read?
Its Potency is “inactive”.

With c1ccc2c(c1)CCCC2C1=NCCN1 (centres undefined) as the molecule, how does the “activity change, negative = cytotoxicity” value read?
The value was 6.63% [at 35.3 µM].

Which “activity change, negative = cytotoxicity” value does the source give for CN1C(=O)c2ccc([N+](=O)[O-])cc2C1=O here?
The value was 1.58%.

Which Potency does the source give for Cc1cc(Cc2cc(C)cc(C(C)(C)C)c2O)c(O)c(C(C)(C)C)c1 here?
The Potency was 15.6 µM (active) and 19.5 µM (active).

Which Potency does the source give for CCN(CC)CCOc1ccc(/C(=C(\Cl)c2ccccc2)c2ccccc2)cc1 here?
Its Potency is 12.6 µM (active) and 21.3 µM (active).

Which Potency does the source give for NCCO here?
The Potency was “inactive”.

assay: A CellTox Green Cytotoxicity Assay to monitor cytotoxicity in HEK293 cells - 16 hour (AID 1224888); conditions: CellTox Green fluorescence; series mostly up to 76.8 µM; activity change: at the top concentration; also: nearly all actives have a fitted effect of over 35% in size
Procedure, shortened: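 Cells (HEK293, 600/well) and dye reagent are dispensed together. After 5 h at 37 C, 23 nL compound is pinned in. Plates stay at 37 C for 40 h with fluorescence read at 0h, 8h, 16h, 24h, 32h and 40h.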

Which Potency does the source give for CCN(CC)c1ccc2c(C)cc(=O)oc2c1 here?
Its Potency is “inactive”.

With CCCN[C@H]1CCc2nc(N)sc2C1 as the molecule, how does the Potency read?
The Potency was “inactive”.

With CC(C)(C)c1ccccc1 as the molecule, how does the “activity change” value read?
Its value is -4.02%.

Which “activity change” value does the source give for NC12CC3CC(CC(C3)C1)C2 here?
Its value is -12.1% [at 35.3 µM, stronger effect = higher value].

For NC(N)=NC(=O)Cc1c(Cl)cccc1Cl, which “activity change” value is on record?
The value was -1.89% [at 35.3 µM, stronger effect = higher value].

With CC(C)(C)NC(=O)[C@@H]1CN(Cc2cccnc2)CCN1C[C@@H](O)C[C@@H](Cc1ccccc1)C(=O)N[C@H]1c2ccccc2C[C@H]1O as the molecule, how does the Potency read?
The Potency was “inactive”.

Which Potency does the source give for CCCCCCCCCCCCCC[P+](CCCC)(CCCC)CCCC here?
Its Potency is 17.3 µM (active) and 19.5 µM (active).

For CCCNC(C)C(=O)Nc1ccccc1C (centres undefined), which “activity change” value is on record?
The value was -12.6% [at 35.3 µM, stronger effect = higher value].

Which Potency does the source give for CCOc1ccccc1C(N)=O here?
The Potency was “inactive”.

For CC(=O)CC(C)=O, which “activity change” value is on record?
The value was -2.04%.

With O=c1n(CC2CO2)c(=O)n(CC2CO2)c(=O)n1CC1CO1 (centres undefined) as the molecule, how does the Potency read?
The Potency was “inactive”.

For NNCCc1ccccc1, which Potency is on record?
Its Potency is “inactive”.

With CC1COC(=O)O1 (centres undefined) as the molecule, how does the Potency read?
Its Potency is “inactive”.

For CC1=CC(=O)c2ccccc2C1=O, which Potency is on record?
The Potency was 21.9 µM (active) and 26.8 µM (active).

Which Potency does the source give for O=Nc1ccc(Nc2ccccc2)cc1 here?
The Potency was “inactive”.

For Oc1ccc(Cl)cc1Cc1cc(Cl)ccc1O, which Potency is on record?
The Potency was “inactive”.

With CCCCOCCOC(=O)c1ccccc1C(=O)OCCOCCCC as the molecule, how does the Potency read?
The Potency was “inactive”.

Which “activity change” value does the source give for CCn1cc(C(=O)O)c(=O)c2cc(F)c(N3CCNC(C)C3)c(F)c21 (centres undefined) here?
Its value is -6.4% [at 35.3 µM, stronger effect = higher value].

With O=C(O)CP(=O)(O)O as the molecule, how does the “activity change” value read?
The value was -2.02% [at 35.3 µM, stronger effect = higher value].

With CCN(CC)C(=O)Nc1ccc(OCC(O)CNC(C)(C)C)c(C(C)=O)c1 (centres undefined) as the molecule, how does the “activity change” value read?
The value was -19.7% [at 35.3 µM, stronger effect = higher value].

Which “activity change” value does the source give for CCOc1ccc2c(c1)C(C)=CC(C)(C)N2 here?
Its value is 9.38%.

Which “activity change” value does the source give for COc1ccc(Cc2cnc(N)nc2N)cc1OC here?
Its value is -3.05% [at 35.3 µM, stronger effect = higher value].

With Cc1occc(=O)c1OC(=O)C(C)C as the molecule, how does the “activity change” value read?
Its value is 0.104%.

For CC(=O)C1=C(C)[C@@H]2C[C@@]3(C1)[C@H](C)CC[C@H]3C2(C)C, which Potency is on record?
Its Potency is “inactive”.

For O=C(O)c1cccc(C(=O)O)c1, which Potency is on record?
Its Potency is “inactive”.

For c1ccc2cc3c(ccc4ccccc43)cc2c1, which Potency is on record?
The Potency was “inactive”.

Which “activity change” value does the source give for CC[C@@H](N)CO here?
The value was -10.8%.

With Cc1scc2c1N(C(=O)CN1CCN(C)CC1)c1ccccc1NC2=O as the molecule, how does the “activity change” value read?
The value was -0.687% [at 35.3 µM, stronger effect = higher value].

Which “activity change” value does the source give for CC(N)=O here?
Its value is 9.63% [at 200 µM, stronger effect = higher value].

With O=C1OC2(c3ccc(O)cc3Oc3cc(O)ccc32)c2ccccc21 as the molecule, how does the Potency read?
Its Potency is 616 nM (active) and 1.2 µM (active).

Which “activity change” value does the source give for c1ccc2n[nH]nc2c1 here?
The value was -9.56%.

With Oc1c(Cl)cc(Cl)c(Cl)c1Cc1c(O)c(Cl)cc(Cl)c1Cl as the molecule, how does the “activity change” value read?
Its value is 2.12% [at 35.3 µM, stronger effect = higher value].

For c1ccc2c(c1)CCCC2C1=NCCN1 (centres undefined), which “activity change” value is on record?
The value was 2.07% [at 35.3 µM, stronger effect = higher value].

For CN1C(=O)c2ccc([N+](=O)[O-])cc2C1=O, which “activity change” value is on record?
The value was -5.95%.

For Cc1cc(Cc2cc(C)cc(C(C)(C)C)c2O)c(O)c(C(C)(C)C)c1, which Potency is on record?
The Potency was 49.2 µM (active).

For CCN(CC)CCOc1ccc(/C(=C(\Cl)c2ccccc2)c2ccccc2)cc1, which Potency is on record?
The Potency was 35.4 µM (active).

For NCCO, which “activity change” value is on record?
Its value is -12.1%.

assay: qHTS RealTime-Glo MT Cell Viability Assay in HepG2 cells - 0 hour (AID 1224889); conditions: RealTime-Glo luminescence; series mostly up to 76.8 µM; activity change, negative = cytotoxicity: at the top concentration; also: nearly all actives have a fitted effect of over 50% in size
Procedure, shortened: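 Viability was tracked continuously by NanoLuc luminescence from prosubstrate reduced by living HepG2 cells, at successive time points over 40 h of compound exposure. Cells with reagent were preincubated 5 h at 37 °C before compound addition.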

With CCN(CC)c1ccc2c(C)cc(=O)oc2c1 as the molecule, how does the “activity change, negative = cytotoxicity” value read?
The value was -8.76%.

With CCCN[C@H]1CCc2nc(N)sc2C1 as the molecule, how does the Potency read?
Its Potency is “inactive”.

With CC(C)(C)c1ccccc1 as the molecule, how does the “activity change, negative = cytotoxicity” value read?
The value was 6.39%.

Which “activity change, negative = cytotoxicity” value does the source give for NC12CC3CC(CC(C3)C1)C2 here?
The value was 1.46% [at 35.3 µM].

With NC(N)=NC(=O)Cc1c(Cl)cccc1Cl as the molecule, how does the “activity change, negative = cytotoxicity” value read?
The value was 3.25% [at 35.3 µM].

Which Potency does the source give for CC(C)(C)NC(=O)[C@@H]1CN(Cc2cccnc2)CCN1C[C@@H](O)C[C@@H](Cc1ccccc1)C(=O)N[C@H]1c2ccccc2C[C@H]1O here?
The Potency was “inactive”.

For CCCCCCCCCCCCCC[P+](CCCC)(CCCC)CCCC, which Potency is on record?
Its Potency is “inactive”.

For CCCNC(C)C(=O)Nc1ccccc1C (centres undefined), which “activity change, negative = cytotoxicity” value is on record?
Its value is 8.86% [at 35.3 µM].

Which Potency does the source give for CCOc1ccccc1C(N)=O here?
The Potency was “inactive”.

Which “activity change, negative = cytotoxicity” value does the source give for CC(=O)CC(C)=O here?
Its value is -1.12%.

Which Potency does the source give for O=c1n(CC2CO2)c(=O)n(CC2CO2)c(=O)n1CC1CO1 (centres undefined) here?
The Potency was “inactive”.

For NNCCc1ccccc1, which Potency is on record?
The Potency was “inactive”.

For CC1COC(=O)O1 (centres undefined), which Potency is on record?
The Potency was “inactive”.

With CC1=CC(=O)c2ccccc2C1=O as the molecule, how does the “activity change, negative = cytotoxicity” value read?
The value was -18.8% [at 35.3 µM].

For O=Nc1ccc(Nc2ccccc2)cc1, which Potency is on record?
The Potency was 19.6 µM (active).

For Oc1ccc(Cl)cc1Cc1cc(Cl)ccc1O, which Potency is on record?
Its Potency is “inactive”.

With CCCCOCCOC(=O)c1ccccc1C(=O)OCCOCCCC as the molecule, how does the Potency read?
The Potency was “inactive”.

Which “activity change, negative = cytotoxicity” value does the source give for CCn1cc(C(=O)O)c(=O)c2cc(F)c(N3CCNC(C)C3)c(F)c21 (centres undefined) here?
Its value is -1.57% [at 35.3 µM].

Which “activity change, negative = cytotoxicity” value does the source give for O=C(O)CP(=O)(O)O here?
The value was -0.794% [at 35.3 µM].

Which “activity change, negative = cytotoxicity” value does the source give for CCN(CC)C(=O)Nc1ccc(OCC(O)CNC(C)(C)C)c(C(C)=O)c1 (centres undefined) here?
Its value is -1.25% [at 35.3 µM].

With CCOc1ccc2c(c1)C(C)=CC(C)(C)N2 as the molecule, how does the “activity change, negative = cytotoxicity” value read?
The value was 1.94%.

Which “activity change, negative = cytotoxicity” value does the source give for COc1ccc(Cc2cnc(N)nc2N)cc1OC here?
The value was 0.917% [at 35.3 µM].

For Cc1occc(=O)c1OC(=O)C(C)C, which “activity change, negative = cytotoxicity” value is on record?
The value was 4.49%.

Which Potency does the source give for CC(=O)C1=C(C)[C@@H]2C[C@@]3(C1)[C@H](C)CC[C@H]3C2(C)C here?
Its Potency is “inactive”.

With O=C(O)c1cccc(C(=O)O)c1 as the molecule, how does the Potency read?
The Potency was “inactive”.

Which Potency does the source give for c1ccc2cc3c(ccc4ccccc43)cc2c1 here?
The Potency was “inactive”.

With CC[C@@H](N)CO as the molecule, how does the “activity change, negative = cytotoxicity” value read?
Its value is 5.69%.

With Cc1scc2c1N(C(=O)CN1CCN(C)CC1)c1ccccc1NC2=O as the molecule, how does the “activity change, negative = cytotoxicity” value read?
The value was 3.37% [at 35.3 µM].

For CC(N)=O, which “activity change, negative = cytotoxicity” value is on record?
Its value is 5.72% [at 200 µM].

For O=C1OC2(c3ccc(O)cc3Oc3cc(O)ccc32)c2ccccc21, which Potency is on record?
Its Potency is “inactive”.

With c1ccc2n[nH]nc2c1 as the molecule, how does the Potency read?
The Potency was “inactive”.

Which “activity change, negative = cytotoxicity” value does the source give for Oc1c(Cl)cc(Cl)c(Cl)c1Cc1c(O)c(Cl)cc(Cl)c1Cl here?
Its value is -3.44% [at 35.3 µM].

For c1ccc2c(c1)CCCC2C1=NCCN1 (centres undefined), which “activity change, negative = cytotoxicity” value is on record?
Its value is -0.127% [at 35.3 µM].

Which “activity change, negative = cytotoxicity” value does the source give for CN1C(=O)c2ccc([N+](=O)[O-])cc2C1=O here?
Its value is 1.45%.

With Cc1cc(Cc2cc(C)cc(C(C)(C)C)c2O)c(O)c(C(C)(C)C)c1 as the molecule, how does the Potency read?
The Potency was “inactive”.

For CCN(CC)CCOc1ccc(/C(=C(\Cl)c2ccccc2)c2ccccc2)cc1, which Potency is on record?
Its Potency is “inactive”.

Which Potency does the source give for NCCO here?
Its Potency is “inactive”.

Source: PubChem BioAssay (Tox21)
